# Experimental data reported in the supplement of paper PMC6555819.
# Assays:
# Experiment in all cases: PBM binding z-score (relative to random genomic background probes); higher = stronger binding; sequences stand for … in GC…GCGATTGACAGCGTAGAATGAAGG
# [1] = tested on: FXR:RXRa (NR concentration 270 nM, RXRa partner concentration 90 nM)
# Summary of the method: (§1)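 Custom Agilent 4×180K protein-binding microarrays carried double-stranded probes. Their 34-nt variable regions held direct-repeat seeds, single-nucleotide variants, half-site ablations and random human genomic background sequences. Arrays were incubated 1 h with ligand-free nuclear receptor dimers in PBS pH 7.4, 2% milk, 0.02% Triton X-100, 1 mM DTT, 0.2 mg/mL BSA and 0.4 mg/ml salmon testes DNA. Antibodies against each partner (one per run) detected binding, and scanned fluorescence was regression-normalized. Binding z-scores use random background probes as reference.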
# [2] = tested on: LXRa:RXRa (NR concentration 270 nM, RXRa partner concentration 90 nM)
# Summary of the method: as §1
# [3] = tested on: LXRa homodimer (NR concentration 270 nM)
# Summary of the method: as §1
# [4] = tested on: LXRb:RXRa (NR concentration 270 nM, RXRa partner concentration 90 nM)
# Summary of the method: as §1
# [5] = tested on: LXRb homodimer (NR concentration 270 nM)
# Summary of the method: as §1
# [6] = tested on: PPARa:RXRa (NR concentration 270 nM, RXRa partner concentration 90 nM)
# Summary of the method: as §1
# [7] = tested on: PPARg:RXRa (NR concentration 180 nM, RXRa partner concentration 90 nM)
# Summary of the method: as §1
# [8] = tested on: PPARg:RXRa 270nM:90nM, anti-RXR (NR concentration 270 nM, RXRa partner concentration 90 nM)
# Summary of the method: as §1
# [9] = tested on: PPARg:RXRa 30nM:10nM, anti-RXR (NR concentration 30 nM, RXRa partner concentration 10 nM)
# Summary of the method: as §1
# [10] = tested on: PPARg:RXRa 90nM:30nM, anti-RXR (NR concentration 90 nM, RXRa partner concentration 30 nM)
# Summary of the method: as §1
# [11] = tested on: PPARg:RXRa DBDmut IVT, anti-RXR (DBD mutation: RXRa K156A/R161A, NR concentration 270 nM, RXRa partner concentration 90 nM)
# Summary of the method: as §1
# [12] = tested on: PPARg:RXRa IVT, anti-PPARg (NR concentration 270 nM, RXRa partner concentration 90 nM)
# Summary of the method: as §1
# [13] = tested on: PPARg DBDmut:RXRa IVT, anti-PPARg (DBD mutation: PPARg1 K132A/R137A, NR concentration 270 nM, RXRa partner concentration 90 nM)
# Summary of the method: as §1
# [14] = tested on: PPARg DBDmut IVT, anti-PPARg (DBD mutation: PPARg1 K132A/R137A, NR concentration 270 nM)
# Summary of the method: as §1
# [15] = tested on: PPARg homodimer (NR concentration 180 nM)
# Summary of the method: as §1
# [16] = tested on: PXR:RXRa (NR concentration 270 nM, RXRa partner concentration 90 nM)
# Summary of the method: as §1
# [17] = tested on: PXR homodimer (NR concentration 270 nM)
# Summary of the method: as §1
# [18] = tested on: RARa:RXR (NR concentration 270 nM, RXRa partner concentration 90 nM)
# Summary of the method: as §1
# [19] = tested on: RARa homodimer (NR concentration 270 nM)
# Summary of the method: as §1
# [20] = tested on: RARb:RXRa (NR concentration 270 nM, RXRa partner concentration 90 nM)
# Summary of the method: as §1
Sequence,PBM binding z-score [1],PBM binding z-score [2],PBM binding z-score [3],PBM binding z-score [4],PBM binding z-score [5],PBM binding z-score [6],PBM binding z-score [7],PBM binding z-score [8],PBM binding z-score [9],PBM binding z-score [10],PBM binding z-score [11],PBM binding z-score [12],PBM binding z-score [13],PBM binding z-score [14],PBM binding z-score [15],PBM binding z-score [16],PBM binding z-score [17],PBM binding z-score [18],PBM binding z-score [19],PBM binding z-score [20]
CGTCCAAGGTCATAGGAGCTCAGTGAAGACAGAT,7.5,5.19,0.569,3.82,0.584,5.64,4.69,5.04,1.57,3.6,2.78,3.29,1.43,-0.573,2.6,4.27,1.07,4.66,0.0934,5.1
ATAAGTAGGTTACATCCGGGTCATTCAGGCTATG,2.43,4.37,1.57,2.84,1.24,4.53,6.68,5.15,3.19,4.37,7.68,7.66,4.25,3.55,2.34,3.51,2.42,3.58,1.79,2.26
TGAATGAGGTTAAAGATCACGGAACGTGGCGTCG,3.68,2.87,-0.664,2.2,0.233,5.33,7.54,7.16,6.14,7.59,2.31,3.53,0.896,0.358,0.7,2.94,-0.299,4.67,0.0716,2.18
AGAATCAGGTTACCAAAGATCAGGGAAACGCTTG,0.0425,4.27,-0.14,1.12,0.162,1.69,1.24,1.19,0.411,0.466,3.77,3.08,0.88,1.06,0.0981,0.0669,-0.0157,0.359,-0.131,1.08
AGAACGAGGGCAATGAGTTGATAGCCCGGGTGGC,0.0897,0.0637,-0.355,-0.437,-0.943,1.34,1.01,0.868,-0.3,0.416,3.22,2.62,0.0916,-0.0623,0.48,1.43,5.33,0.0801,-0.603,2.13
CCTTGCAGGCCAATCTGGGTCACTCAAGGCTTGA,0.555,1.37,-0.554,1.1,-0.539,3.31,2.29,2.35,-0.0639,1.2,4.87,5.67,0.0467,-0.339,0.973,1.02,-0.543,1.59,-0.229,1.53
CCTACTGCGCCATCAGGTCATTGATATCAACGTT,1.39,1.32,1.7,2.2,1.17,1.73,0.376,0.994,0.212,0.573,0.542,1.25,-0.701,0.364,1.76,1.98,0.943,2.03,0.602,1.76
CAAACTAGGTCAATAGGTCAAAGTCCGCTTCCCG,5.97,5.58,3.46,4.5,1.42,5.97,9.53,7.87,6.52,8.3,8.58,8.3,2.88,0.687,6.16,4.57,0.894,6.73,3.02,5.04
CCTACTGTGCCACGAAAGGTCATTGATTCAGTGA,3.98,5.43,5.47,4.73,1.31,4.62,3.72,4.36,2,3.59,5.18,4.39,0.906,0.678,3.62,5.32,1.94,5.05,1.63,3.96
CGTCCAAGGTCAGAGAGGTCAGGGAATGCCGAGT,6.63,5.17,3.24,4.51,0.359,5,4.38,4.53,1.42,3.6,2.19,3.4,0.15,0.231,4.31,5.87,10.6,5.44,1.09,5.55
GCTGCTAGCTCAACTGATGGTCAGCTAAAGCTCG,-0.673,-0.959,-0.842,-1.01,-1.05,-1.23,-0.747,-1.13,-1.24,-1.15,-0.64,-0.817,-1.66,-1.33,-1.88,-0.933,-1.77,-1.22,-1.08,-0.407
GCTAGTTGGTCAGAAAAAGGTCACACACCGGTCG,2.95,3.7,3.13,3.75,0.434,4.21,1.74,3.02,0.669,2.14,0.771,2.29,-0.31,-0.0601,4.2,4.56,1.01,5.62,1.53,4.17
CCGAGTGGGGCAAGGTTACCATAACGCACAGCCA,0.236,0.965,-0.227,0.664,-0.711,1.78,2.73,2.77,0.815,2.3,1.75,3.14,-0.586,-0.492,0.921,0.439,0.123,1.16,-0.144,1.4
ATATGTAGGTTATCGGCTCATTCAGTTTGCGCAT,0.488,0.867,0.283,0.755,1.03,2.6,4.14,3.87,1.47,3.4,6.92,6.58,2.28,1.66,1.39,0.282,0.405,0.31,1.01,0.662
CTCGAAAGGTCGTGCTCAGGAGAGTATACCAAAC,4.89,3.56,0.247,3.12,0.29,4.7,2.62,3.59,1.02,2.48,0.885,1.49,0.0921,0.34,0.909,2.6,0.45,3.47,0.362,3.87
CTCGAAAGGTCGTGCTCAGGTGAGTAAACCAAAC,5.29,3.87,0.151,3.25,0.181,4.92,2.7,4.18,0.732,2.6,0.815,1.96,0.213,0.0254,1.55,3.34,0.175,4.18,0.14,3.98
CGTTAAAGTTCAAGGTAACGTAACAGAAAGCAGC,6.06,5.3,2.94,3.2,1.15,4.56,3.3,4.01,1.81,3.27,0.894,2.08,0.767,0.8,1.94,3.79,2.16,2.94,2.05,4.96
GCTAGTTGGTCAGTAAAAGGTCATACACCGGTCG,3.17,4.37,5.64,3.93,0.896,4.45,2.95,4.03,2.15,3.55,0.651,2.38,-0.0949,-0.0441,3.01,4.5,1.09,5.05,1.09,3.94
ATCGAAAGGTCGACGAGGCGAGTATACACCGTTT,3.59,3.38,0.0627,2.5,0.404,4.27,2.48,2.74,0.711,1.71,0.214,1.62,0.933,1.13,1.44,2.47,0.0107,3.26,0.0419,3.84
AGAATTAGGTTATTAAGATCAGGGAATTGCGGTC,0.488,0.607,0.495,0.404,0.244,1.87,1.99,2.31,1.74,1.58,6.63,5.44,1.55,1.27,1.3,0.5,0.468,0.229,1.73,0.932
CCTCGGAGGACAGAAGGTCACAGCTGTCCGCTTT,2.65,3.33,0.899,2.27,-0.713,3.54,0.989,2.62,-0.00709,1.83,0.643,1.32,-1.36,-2.05,2.05,3.33,-0.204,4.13,1.25,3.77
CGACCAAGGTCATAGGAGGTCAGTGAAGACAGAT,7.7,7.58,4.51,5.89,0.466,5.7,6.04,5.91,2.45,4.68,3.37,4.52,0.399,-0.258,5.37,6.88,4.39,6.18,2.16,5.22
ATATGTAGGCTACATCCGGGTCATTCAGGCTATG,0.976,1.54,0.0787,1.85,0.425,3.62,3.08,2.77,1.13,1.85,5.71,5.66,1.96,1.11,0.66,2.34,1.04,2.51,0.115,1.27
CGAACTAGGTCATTGACAGGACAGAGAATAGTAA,4.59,3.18,0.538,1.92,0.12,4.71,7.41,6.39,3.83,6.06,8,8.14,4.58,3.51,2.33,1.5,-0.262,2.19,0.528,3.65
ACTAGTTGGTCAGCTGAGGTGACACACAATTCGG,1.58,0.508,-0.0551,0.499,-0.125,1.27,1.16,0.582,-0.235,0.398,1.56,2,0.518,0.422,0.486,0.897,0.101,1.27,-0.129,1.45
ATATGTAGGTCACATCCGGGTCATTCAGGCTATG,4.9,5.58,3.31,4.45,1.88,5.8,9.18,7.48,5.41,7.3,8.71,8.92,2.83,2.12,3.45,5.25,2.96,5.31,0.84,4.34
AGAACGAGGGCAATGAATTGATAGCACGGGTGGC,0.314,0.102,-0.259,0.0164,-0.479,1.32,1.27,0.732,0.112,0.346,3.39,2.58,0.112,-0.0881,-0.139,0.372,0.123,0.568,0.175,2.01
TAGCCTAGGTCATCGGCCAGTATACCACGCGAAC,4.02,3.35,0.717,2.54,0.178,3.56,2.62,2.75,0.448,1.67,1.44,2.98,1.05,0.00127,1.6,1.62,-0.365,2.58,-0.512,3.75
